Results on 35 compounds are retold here after PubChem BioAssay.

Sequence of Neurogenic locus notch homolog protein 2 (Homo sapiens) (Q04721 whole entry, looked up): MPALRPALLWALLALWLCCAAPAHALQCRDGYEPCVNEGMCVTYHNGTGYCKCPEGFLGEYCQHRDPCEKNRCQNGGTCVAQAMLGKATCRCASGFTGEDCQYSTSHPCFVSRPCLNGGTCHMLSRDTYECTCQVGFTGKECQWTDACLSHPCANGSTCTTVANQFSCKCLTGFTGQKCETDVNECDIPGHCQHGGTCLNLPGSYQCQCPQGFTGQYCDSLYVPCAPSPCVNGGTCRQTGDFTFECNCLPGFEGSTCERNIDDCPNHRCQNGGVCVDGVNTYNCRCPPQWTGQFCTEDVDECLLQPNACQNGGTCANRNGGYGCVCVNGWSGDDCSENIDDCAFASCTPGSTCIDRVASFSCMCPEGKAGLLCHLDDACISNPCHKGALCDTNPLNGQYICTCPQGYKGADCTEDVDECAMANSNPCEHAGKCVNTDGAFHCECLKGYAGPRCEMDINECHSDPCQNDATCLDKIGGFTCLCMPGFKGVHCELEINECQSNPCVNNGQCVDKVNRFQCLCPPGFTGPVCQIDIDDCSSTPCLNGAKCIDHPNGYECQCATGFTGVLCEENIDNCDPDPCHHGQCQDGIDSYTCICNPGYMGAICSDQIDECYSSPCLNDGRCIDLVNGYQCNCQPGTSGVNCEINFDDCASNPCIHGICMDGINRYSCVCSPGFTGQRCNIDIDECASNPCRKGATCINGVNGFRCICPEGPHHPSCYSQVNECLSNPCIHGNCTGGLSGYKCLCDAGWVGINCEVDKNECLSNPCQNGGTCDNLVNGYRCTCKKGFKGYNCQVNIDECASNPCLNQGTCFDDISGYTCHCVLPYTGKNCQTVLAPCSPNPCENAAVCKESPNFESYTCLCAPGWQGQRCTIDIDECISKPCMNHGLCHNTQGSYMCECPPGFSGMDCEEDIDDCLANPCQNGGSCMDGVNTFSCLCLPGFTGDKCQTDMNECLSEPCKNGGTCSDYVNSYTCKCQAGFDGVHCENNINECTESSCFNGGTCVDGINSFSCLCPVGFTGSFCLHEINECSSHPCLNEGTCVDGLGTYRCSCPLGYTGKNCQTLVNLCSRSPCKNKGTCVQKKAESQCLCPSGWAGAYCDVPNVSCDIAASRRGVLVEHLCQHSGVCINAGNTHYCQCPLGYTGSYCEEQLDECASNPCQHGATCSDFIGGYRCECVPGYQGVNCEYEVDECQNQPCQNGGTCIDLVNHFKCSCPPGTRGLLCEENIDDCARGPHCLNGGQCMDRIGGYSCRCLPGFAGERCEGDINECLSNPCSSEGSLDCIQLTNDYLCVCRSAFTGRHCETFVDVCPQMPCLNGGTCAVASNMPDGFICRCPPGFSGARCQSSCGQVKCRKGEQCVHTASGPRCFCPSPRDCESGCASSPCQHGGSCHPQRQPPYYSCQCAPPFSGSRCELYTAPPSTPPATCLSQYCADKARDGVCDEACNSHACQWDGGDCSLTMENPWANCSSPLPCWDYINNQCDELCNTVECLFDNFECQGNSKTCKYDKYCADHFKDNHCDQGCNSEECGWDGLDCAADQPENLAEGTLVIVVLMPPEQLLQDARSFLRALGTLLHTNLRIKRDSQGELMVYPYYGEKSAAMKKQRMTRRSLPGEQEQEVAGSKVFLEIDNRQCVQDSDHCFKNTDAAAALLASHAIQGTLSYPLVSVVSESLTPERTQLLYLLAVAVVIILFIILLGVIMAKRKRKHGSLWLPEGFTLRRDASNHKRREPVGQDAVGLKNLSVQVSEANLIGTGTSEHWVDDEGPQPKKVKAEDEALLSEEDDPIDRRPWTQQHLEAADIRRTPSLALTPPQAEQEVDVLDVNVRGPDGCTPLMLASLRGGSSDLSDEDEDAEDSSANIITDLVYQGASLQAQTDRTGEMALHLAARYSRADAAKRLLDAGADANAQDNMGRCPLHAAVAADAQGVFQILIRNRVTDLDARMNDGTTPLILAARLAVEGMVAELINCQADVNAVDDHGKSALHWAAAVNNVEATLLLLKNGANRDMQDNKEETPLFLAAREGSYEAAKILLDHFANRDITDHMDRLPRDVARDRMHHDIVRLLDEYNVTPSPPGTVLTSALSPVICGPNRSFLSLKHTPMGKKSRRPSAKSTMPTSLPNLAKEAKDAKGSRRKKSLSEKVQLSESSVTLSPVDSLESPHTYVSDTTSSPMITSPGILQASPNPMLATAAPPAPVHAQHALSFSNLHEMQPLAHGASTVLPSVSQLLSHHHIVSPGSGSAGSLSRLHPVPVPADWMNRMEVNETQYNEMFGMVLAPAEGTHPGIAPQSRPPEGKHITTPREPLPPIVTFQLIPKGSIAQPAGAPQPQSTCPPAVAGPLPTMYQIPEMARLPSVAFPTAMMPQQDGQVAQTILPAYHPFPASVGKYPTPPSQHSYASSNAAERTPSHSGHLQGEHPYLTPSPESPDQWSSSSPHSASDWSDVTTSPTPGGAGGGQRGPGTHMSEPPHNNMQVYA

One experiment has as its target Neurogenic locus notch homolog protein 2 (Homo sapiens) (UniProt Q04721). Briefly: Notch2 binders on small-molecule microarrays, primary screen, biochemical, small-molecule microarray, 635 nm fluorescence, stem cell growth factors (AID 1073). As to conditions: Notch2 binding, higher = more signal.
The compound `COC(=O)[C@@]1(Cc2ccc(OC)cc2)[C@H]2c3cc(C(=O)N(C)C)n(CCc4ccc(OC)c(Br)c4)c3C[C@H]2CN1C(=O)c1ccccc1` displayed a composite z-score of 1.66.
In the case of `C#C[C@H](O[Si](C#Cc1ccccc1)(C(C)C)C(C)C)c1ccccc1`, the composite z-score was -0.677.
On the same count and under the same terms, the figure for `COCCCNC(=O)[C@@H]1c2ccccc2C(=O)N(CC23CC4CC(CC(C4)C2)C3)[C@H]1c1ccc(CO)cc1` is 1.46.
Same read-out and setting: the figure for `C[C@H]1C2[C@H](Cc3ccccc3)NC(=O)[C@]23C(=O)N[C@H](Cc2ccccc2)C(=O)N[C@@H](Cc2ccccc2)C(=O)NC/C=C\C/C=C/C3[C@@H]2O[C@]12C` (stereo partly specified) is 0.155; for `CO[C@]12C=C(Br)[C@@H](C[C@@H]1c1ccccc1)[C@@]1(CO1)C2=O` it is 0.308; for `CO[C@H]1COC(=O)[C@@H](C)COC(=O)[C@H](Cc2ccccc2)NC(=O)CC=C[C@H]1C` it is -0.26.

The target of the next experiment is Pro-neuregulin-1, membrane-bound isoform (Homo sapiens) (UniProt Q02297). Briefly: NRG1 binders on small-molecule microarrays, primary screen, psychiatric disease protein project, biochemical, small-molecule microarray, fluorescence 635/667 (AID 1075).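 Further: score combines 667 nm spot fluorescence with signal to noise.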 As to conditions: NRG1 binding, 635 nm fluorescence, higher = more signal.
Sequence of Pro-neuregulin-1, membrane-bound isoform (Homo sapiens) (Q02297 whole entry, looked up, canonical isoform): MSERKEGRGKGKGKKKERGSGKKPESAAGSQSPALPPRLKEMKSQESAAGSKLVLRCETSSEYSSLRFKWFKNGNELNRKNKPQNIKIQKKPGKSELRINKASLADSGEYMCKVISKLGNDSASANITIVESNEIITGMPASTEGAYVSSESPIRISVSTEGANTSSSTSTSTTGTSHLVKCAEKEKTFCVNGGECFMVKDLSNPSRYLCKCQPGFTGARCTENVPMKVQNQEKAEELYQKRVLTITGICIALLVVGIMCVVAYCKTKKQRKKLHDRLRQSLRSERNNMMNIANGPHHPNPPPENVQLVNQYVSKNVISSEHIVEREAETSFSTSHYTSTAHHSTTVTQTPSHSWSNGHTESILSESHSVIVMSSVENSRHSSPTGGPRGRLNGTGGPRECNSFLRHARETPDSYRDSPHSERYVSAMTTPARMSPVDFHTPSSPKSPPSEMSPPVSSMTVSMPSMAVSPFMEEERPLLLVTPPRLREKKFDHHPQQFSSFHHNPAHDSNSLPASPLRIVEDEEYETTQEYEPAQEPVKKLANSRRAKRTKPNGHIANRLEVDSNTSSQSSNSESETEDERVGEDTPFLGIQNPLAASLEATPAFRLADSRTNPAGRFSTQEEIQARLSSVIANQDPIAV
Compound `C=CC[C@@]1(C(=O)NCC(O)CO)N=C(c2ccc(OCCCO)cc2)O[C@@H]1c1ccccc1CN=[N+]=[N-]` (stereo partly specified) yielded a composite z-score of 1.79.
Still for that read-out and setting: the figure for `CO[C@H]1COC(=O)[C@@H](C)NC(=O)CC=C[C@@H](C)[C@H](OC)COC(=O)CC=C[C@@H]1C` is -0.615.
The same measure, in the same setting: the figure for `CC(C)C[C@@H]1NC(=O)[C@H]2C[C@@H](C(=O)NCCCCCC[N+](C)(C)C)[C@@H](c3ccc(O)cc3)N2C1=O` is 1.77; for `Cc1ccc(S(=O)(=O)N[C@H]2COC(=O)CC=C[C@H](C)COC(=O)N[C@@H](C)C(=O)CC=C[C@@H]2C)cc1` it is -0.195; for `C#CCCCON=C1C[C@@H](O)[C@@H](O)[C@@H]2[C@@H]3C(=O)N(Cc4ccc5c(c4)OCO5)C(=O)[C@@H]3CC[C@@H]12` it is 0.166.
`CO[C@H]1COC(=O)[C@@H](OCc2ccccc2)C=C[C@H](C)[C@@H](OC)COC(=O)[C@H](OCc2ccccc2)C=C[C@@H]1C`: the composite z-score is -0.93.
Consider `COCCOC(=O)N1C(=O)[C@@]2(c3cc(C#CCCO)ccc31)[C@H](c1ccc(OCCO)cc1)N1[C@H](c3ccccc3)[C@H](c3ccccc3)OC(=O)[C@H]1[C@@H]2C(=O)NC[C@H](O)c1ccccc1`, for which the composite z-score was 1.12.
`NC(=O)NCC#Cc1ccc2c(c1)[C@]1(C(=O)N2)[C@H](c2ccccc2OCCO)N2[C@H](c3ccccc3)[C@H](c3ccccc3)OC(=O)[C@H]2[C@@H]1C(=O)N1CCN(c2ncccn2)CC1` came in with a composite z-score of 1.19.
Still for that read-out and setting: the figure for `COCCOC(=O)N1C(=O)[C@@]2(c3cc(C#CCCO)ccc31)[C@H](c1ccc(O)cc1)N1[C@H](c3ccccc3)[C@H](c3ccccc3)OC(=O)[C@H]1[C@@H]2C(=O)Nc1nc2ccccc2s1` is 0.227.
On the same count and under the same terms, the figure for `C=C(COC)C(=O)CC[C@H](OC(=O)c1ccccc1-c1ccccc1C(=O)O)c1cccc(OCCO)c1` is 1.66; for `COC(=O)C(CC#Cc1ccc2c(c1)[C@]1(C(=O)N2)[C@H](C(=O)N2CCCCCCC2)[C@H]2C(=O)O[C@H](c3ccccc3)[C@H](c3ccccc3)N2[C@@H]1c1ccc(O)cc1)C(=O)OC` it is -0.712.
Still for that read-out and setting: the figure for `CCCC[C@H]1OB(O)C[C@H]2C1=C(COC)C[C@H]1C(=O)N(Cc3ccccc3)C(=O)[C@H]12` is 0.173; for `COCCOC(=O)N1C(=O)[C@@]2(c3cc(C#CCCO)ccc31)[C@H](C(=O)N1CCCCCCC1)[C@H]1C(=O)O[C@H](c3ccccc3)[C@H](c3ccccc3)N1[C@@H]2c1ccc(O)cc1` it is 1.17; for `Cc1ccc(S[C@]2(C(=O)O)CC(=O)N(Cc3ccccc3)[C@@H]2c2ccc(CO)cc2)cc1` it is -0.33.
`COCCOC(=O)N1C(=O)[C@@]2(c3cc(C#CCNC(N)=O)ccc31)[C@H](c1ccc(OCCO)cc1)N1[C@H](c3ccccc3)[C@H](c3ccccc3)OC(=O)[C@H]1[C@@H]2C(=O)Nc1nc2ccccc2s1` registered a composite z-score of 0.396.
For `C=CC[C@@]12N=C(c3ccc(OCCCO)cc3)O[C@@H]1c1ccccc1CN(Cc1ccccc1)C2=O`, the composite z-score turned out to be 0.713.
Same read-out and setting: the figure for `O=C(NCC(O)CO)[C@]1(Cc2ccccc2)N=C(c2ccc(OCCCO)cc2)O[C@@H]1c1ccccc1` (stereo partly specified) is 0.951; for `C=CCNC(=O)[C@H]1[C@@H]2C(=O)O[C@@H](c3ccccc3)[C@@H](c3ccccc3)N2[C@@H](c2ccccc2OCCO)[C@]12C(=O)N(C(=O)OCCOC)c1ccc(C#CCNC(N)=O)cc12` it is 1.32.
Same read-out and setting: the figure for `C=CCC(OC(C)=O)[C@@H]1[C@@H](N(Cc2cccc3ccccc23)C(=O)Cc2ccc(F)cc2)c2cc(OCCCO)ccc2N1C(=O)Cc1ccc2ccccc2c1` (stereo partly specified) is -0.58; for `COC(=O)c1ccc(C#CC(NP(=O)(c2ccccc2)c2ccccc2)c2ccccc2)cc1` (stereo unspecified) it is 1.68.
Consider `C[C@H]1COC(=O)[C@H](Cc2ccccc2)NC(=O)[C@@H](C)COC(=O)[C@H](Cc2ccccc2)NC1=O`, for which the composite z-score was found to be 0.815.
Same read-out and setting: the figure for `CCOC(=O)C[C@H]1[C@H](OC(=O)c2cc3ccccc3oc2=O)[C@@H](NC(=O)C2CCCCC2)c2cc(OCCCO)ccc2N1C(=O)c1ccc2ccccc2n1` is 0.295; for `COc1cccc([C@@H]2[C@@H](C)CC[C@H]3C(=O)N(C)[C@@H](C(C)C)C(=O)N23)c1` it is 0.0253.
On the same count and under the same terms, the figure for `COCC(=C=CC[C@H](O)c1ccc(OCCO)cc1)C[C@H](O)c1ccccn1` is 0.508; for `C=C(CCCC)C(=O)CC[C@@H](OC(=O)c1cccnc1)c1cccc(OCCO)c1` it is 0.544; for `CC(C)NC(=O)[C@@]1(Cc2ccccc2I)c2ccccc2C(=O)N(C2CCCCC2)[C@H]1c1ccc(CO)cc1` it is 1.86.
`NC(=O)[C@H]1[C@@H]2C(=O)O[C@@H](c3ccccc3)[C@@H](c3ccccc3)N2[C@@H](c2ccc(O)cc2)[C@]12C(=O)Nc1ccc(C#CCCO)cc12` had a composite z-score of -0.0709.
Same read-out and setting: the figure for `C=CCNC(=O)[C@@H]1[C@H]2C(=O)O[C@H](c3ccccc3)[C@H](c3ccccc3)N2[C@H](c2ccc(OCCO)cc2)[C@@]12C(=O)N(C(=O)OCCOC)c1ccc(C#CC3(O)CCCCCC3)cc12` is 0.508.
In turn, `CSCC[C@@H]1NC(=O)CC=C[C@@H](C)COC(=O)[C@H](CCSC)NC(=O)CC=C[C@@H](C)COC1=O` yielded a composite z-score of -0.283.
Same read-out and setting: the figure for `COC(=O)[C@@]1(Cc2ccc(OC)cc2)[C@H]2c3cc(C(=O)N(C)C)n(CCc4ccc(OC)c(Br)c4)c3C[C@H]2CN1C(=O)c1ccccc1` is 1.77; for `C#C[C@H](O[Si](C#Cc1ccccc1)(C(C)C)C(C)C)c1ccccc1` it is -0.328; for `COCCCNC(=O)[C@@H]1c2ccccc2C(=O)N(CC23CC4CC(CC(C4)C2)C3)[C@H]1c1ccc(CO)cc1` it is -0.0557.
The same measure, in the same setting: the figure for `C[C@H]1C2[C@H](Cc3ccccc3)NC(=O)[C@]23C(=O)N[C@H](Cc2ccccc2)C(=O)N[C@@H](Cc2ccccc2)C(=O)NC/C=C\C/C=C/C3[C@@H]2O[C@]12C` (stereo partly specified) is -0.384; for `CO[C@]12C=C(Br)[C@@H](C[C@@H]1c1ccccc1)[C@@]1(CO1)C2=O` it is -0.115.
The compound `CO[C@H]1COC(=O)[C@@H](C)COC(=O)[C@H](Cc2ccccc2)NC(=O)CC=C[C@H]1C` had a composite z-score of -0.323.
